Source: PubChem (Sanford-Burnham Center for Chemical Genomics)
Hits are enriched below; roughly 28% of the tested compounds scored in any of these assays.
Mac1 fbg inh: inhibitors of human CD11b/CD18 binding to fibrinogen. P05107+P11215. K562 CD11b/CD18 adhesion to fibrinogen, ATPlite luminescence; Mn2+ added to activate the integrin. inhibition, % at 10 µM. 93,000 compounds, 0.54% hits;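 active = primary inhibition of 50% or more at 10 µM, then 40% or more on retest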
CYP2C19 inh: blocks human cytochrome P450 2C19 | P33261 | CYP2C19 Supersomes, luciferin-H EGE luminescence, 30 min | inhibition, % at 5 µM | 96,000 compounds, 21% hits;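 active = CYP2C19 inhibition above a set limit at 5 µM in the primary screen, cut at about 50% in these data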;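 note: plate controls were negative control wells for no effect and 2.5 mM tranylcypromine positive control for full effect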
Target sequence (P33261 whole entry, looked up): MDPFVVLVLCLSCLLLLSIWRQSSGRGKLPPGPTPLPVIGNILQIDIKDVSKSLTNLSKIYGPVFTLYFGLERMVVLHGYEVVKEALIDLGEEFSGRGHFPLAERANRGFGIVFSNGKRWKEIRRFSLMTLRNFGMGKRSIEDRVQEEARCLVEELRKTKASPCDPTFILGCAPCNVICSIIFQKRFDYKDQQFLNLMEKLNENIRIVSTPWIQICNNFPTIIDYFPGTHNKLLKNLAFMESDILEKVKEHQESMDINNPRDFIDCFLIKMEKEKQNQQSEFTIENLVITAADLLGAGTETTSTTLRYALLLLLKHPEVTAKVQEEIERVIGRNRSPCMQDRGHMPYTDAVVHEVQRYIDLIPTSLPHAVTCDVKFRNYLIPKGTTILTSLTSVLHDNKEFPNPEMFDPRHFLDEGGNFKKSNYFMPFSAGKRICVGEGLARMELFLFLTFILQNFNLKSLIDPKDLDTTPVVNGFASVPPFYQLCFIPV
CYP2C9 activ: activators of human CYP2C9; 96,000 compounds, 1.4% hits; P11712; recombinant CYP2C9, luciferin-H conversion, luminescence; stronger effect = higher value; factor 1 = untreated enzyme, 0 = blocked; AID 1024; activation factor at 5 µM;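 active = activation factor of 2 or more for CYP2C9 at a 5 µM dose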;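 note: 0 = sulfaphenazole-blocked wells and 1 = vehicle-only wells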
CYP2C19 act: activators of human cytochrome P450 2C19; recombinant CYP2C19, luciferin-H EGE luminescence; stronger effect = higher value; 0 = fully inhibited enzyme, 1 = untreated enzyme; P33261; activation factor at 5 µM; 96,000 tested, under 10 active;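 active = activation factor of at least 2 at 5 µM in the primary screen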;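 note: 0 = wells with 2.5 mM tranylcypromine and 1 = vehicle-only wells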
CYP2C9 inh: inhibitors of human CYP2C9; CYP2C9 Supersomes, luciferin-H conversion, luminescence; inhibition, % at 5 µM; 96,000 compounds, 20% hits; AID 777;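 active = blocking of liver enzyme CYP2C9 beyond about 50% at 5 µM, limit read from the data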
Mac1 fbg enh: CD11b/CD18-fibrinogen binding enhancement. AID 1499. K562 CD11b/CD18 adhesion to fibrinogen, ATPlite luminescence. activation, % at 10 µM. 93,000 compounds, 0.07% hits. P05107+P11215;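 active = 10 µM primary screen giving 50% or more activity, confirmed by 40% or more on retest at that dose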
Numbers without * were called inactive; · = no result given.

SMILES	Mac1 fbg inh	CYP2C19 inh	CYP2C9 activ	CYP2C19 act	CYP2C9 inh	Mac1 fbg enh
COc1ccc(-c2ccc(C#N)c(SCC(=O)NCCc3ccccc3)n2)cc1OC	-5	·	·	·	·	21
CN(C)CCCNC(=O)C1CCNCC1	3	5	1	1	-1	1
CN1CCN(CCCNC(=O)c2ccc3c(c2)N(Cc2ccccc2)CCS3)CC1	-1	-8	1	1.1	0	-1
O=C(N/C(=C/c1cccnc1)C(=O)N1CCOCC1)c1ccccc1Br	-11	·	·	·	·	6
CCCn1c(=O)n(C)c(=O)c2c(SCC(=O)NC34CC5CC(CC(C5)C3)C4)nc(CC(C)C)nc21	4	·	·	·	·	5
COc1ccc(OC)c(NC(=O)c2nnn(CCc3ccccc3)c2N)c1	12	-5	0.9	1.1	15	-1
O=C(Nc1cccnc1)C1CC(c2ccc(Cl)c(Cl)c2)=NO1 (stereo not drawn)	-16	94*	0.4	0.1	56*	-1
CC(C)C(=O)c1cc2c(cc1NC(=O)c1cccs1)OCCO2	·	-3	0.8	1	17	·
COC1CCCCC1NS(=O)(=O)c1ccc(Cl)cc1 (stereo not drawn)	-6	94*	0.7	0.1	28	-1
CC1=C(C(=O)OC2CCCCCCC2)C(c2ccc(O)cc2)NC(=O)N1 (stereo not drawn)	-2	82*	0.1	0.2	92*	0
O=C(c1ccccc1C(=O)N1CCN(c2ccccc2F)CC1)N1CCN(c2ccccc2F)CC1	14	70*	0.1	0.3	89*	2
O=C(c1ccco1)N(CCC(c1ccccc1)c1ccco1)Cc1ccc(F)cc1 (stereo not drawn)	·	34	0.1	0.7	85*	·
C=CCn1c(-c2cccs2)nc2ccccc21	-12	66*	0.6	0.3	38	-1
COc1ccccc1-c1cc(C(=O)NCCc2ccccc2)no1	4	25	3.7*	0.7	-268	-10
CC(C)(C)C1CCC(=NNC(=O)c2ccccc2-n2cccc2)CC1 (stereo not drawn)	15	·	·	·	·	0
O=S(=O)(NCC1CCCO1)c1ccc(Oc2ccccc2)cc1 (stereo not drawn)	23	95*	0.2	0	83*	2
COc1cc(-n2nnnc2SCC(=O)N2CCN(c3ccc(F)cc3)CC2)c(OC)cc1Cl	9	-12	0.9	1.1	8	4
Cc1ccc(NC(=O)c2csc(-c3ccccc3)c2C)cc1	66	17	0.9	0.8	6	-4
O=C(c1ccc([N+](=O)[O-])cc1)N(C1=NCCCCS1)c1ccccc1	8	5	1	1	-1	5
N=C1C=CC=C2C1=NC1(CCCCC1)N2O	0	18	0.8	0.8	22	-2
CC(NC(=O)c1ccccc1O)c1ccccc1 (stereo not drawn)	-1	58*	0.7	0.4	30	-4
Cn1cccc1C(=O)C(=O)Nc1cccc(Cl)c1Cl	·	28	2*	0.7	-99	·
CCN1CCN(C(c2cccs2)C(C)NC(=O)c2ccccc2F)CC1 (stereo not drawn)	4	8	0.4	0.9	59*	-3
Cc1onc(-c2ccccc2)c1C(=O)N1CCN(C/C=C/c2ccccc2)CC1	-3	5	0.9	1	14	0
OC(COc1ccc2c(c1)OCO2)CN1CCc2ccccc2C1 (stereo not drawn)	2	43	0.9	0.6	8	-5
SMILES	Mac1 fbg inh	CYP2C19 inh	CYP2C9 activ	CYP2C19 act	CYP2C9 inh	Mac1 fbg enh
CC(C)OCCCNC(=O)C1CCC(=O)N1C(C)C (stereo not drawn)	7	-7	1.1	1.1	-8	0
CCOc1ccccc1NC(=O)COn1nnc2ccc(Cl)cc21	23	56*	1.3	0.4	-26	-4
Nc1c(C(=O)Nc2ccc(Cl)cc2)oc2ccccc12	-15	54*	0.4	0.5	63*	-1
CCNc1nc(NCC)n2c(SCc3ccc(F)cc3)nnc2n1	2	96*	1	0	3	0
O=C(CSc1ncn(-c2ccccc2)n1)Nc1nccs1	-3	56*	0.8	0.4	21	1
CCN(CC)C(=O)CSc1nnc(-c2ccc(S(=O)(=O)N3CCCC3)cc2)o1	3	12	0.7	0.9	31	-7
CS(=O)(=O)N1CCCC(C(=O)NCCCN2CCc3ccccc3C2)C1 (stereo not drawn)	3	13	1.2	0.9	-15	4
O=C(CCCCC(=O)N1CCN(c2ccccc2)CC1)N1CCN(c2ccccc2)CC1	1	18	0.8	0.8	23	4
CCCCCOc1ccc(NC(=O)C2OC3OC(C)(C)OC3C3OC(C)(C)OC23)cc1 (stereo not drawn)	-14	·	·	·	·	-5
CC1CCN(C(=O)CN(C)S(=O)(=O)c2cccc3nsnc23)CC1	·	11	0.8	0.9	23	·
O=C(c1ccco1)N1CCN(c2nc3ccsc3c(=O)s2)CC1	1	44	0.4	0.6	64*	-5
CCCCn1c(CN(C)Cc2ccccc2)nc2c1c(=O)n(C)c(=O)n2C	30	55*	0	0.4	98*	-3
CC(C)CN(C(=O)COC(=O)c1cc2c(s1)CCC2)C1CCS(=O)(=O)C1 (stereo not drawn)	-20	-4	0.9	1	10	70
COC(=O)Cn1cnc2sc(C)c(S(=O)(=O)N3CCC(C)CC3)c2c1=O	-57	26	0.9	0.7	7	-1
CCC(=O)OCc1c(C(F)(F)F)nn(C)c1Sc1ccc(F)cc1	·	61*	0.6	0.4	41	·
CC(=O)Nc1ccc(S(=O)(=O)Nc2nnc(C(C)C)s2)cc1	4	-26	0.4	1.3	60*	-3
COc1cccc(CNc2cccc3cccnc23)c1O	14	81*	2.2*	0.2	-123	-4
N#Cc1cccc(NC(=O)CSc2ccccc2)c1	2	34	0.8	0.7	24	-2
Cc1cc(C(=O)NCCCN2CCCC2=O)cs1	-55	7	1.1	0.9	-6	-1
COc1ccc(-n2c(O)c(/C=N/n3cnnc3)c3ccccc3c2=O)cc1	-2	-7	0.3	1.1	75*	-2
CC(C)c1cc(=O)oc2c3c4c(cc12)CCCN4CCC3	-8	87*	0.9	0.1	13	-1
Cc1c(NC(=O)C(Sc2ccccc2)c2ccccc2)cccc1[N+](=O)[O-] (stereo not drawn)	·	-1	0.8	1	23	·
OCC1CCCN1C(=S)Nc1ccccc1 (stereo not drawn)	·	27	1.1	0.7	-9	·
